Activity calls are given as the source filed them. Calls come from the whole dose curve; as a rule, active = well fitted curve in the direction sought with a large enough effect in the repeat runs; inconclusive = weak or mixed curves; inactive = flat fitted curve, though single readings scatter.
experiment: qHTS assay to test for compound auto fluorescence at 535 nm (green) in HEK293 cells (AID 720680); settings: green autofluorescence 485/535 nm; series mostly up to 91.3 µM
% is set by controls: 0 for no effect and ±100 for the full control effect.

SMILES	outcome
C[C@H](N)C(=O)c1ccccc1	inactive
CCc1cc(OC)c(C[C@H](C)N)cc1OC	inactive
COC(=O)c1ccc(CBr)cc1	inactive
CCN[C@@H](C)Cc1cccc(C(F)(F)F)c1	inactive

experiment: qHTS assay to test for compound auto fluorescence at 460 nm (blue) in HEK293 cell free culture (AID 720681); settings: cell-free medium, autofluorescence 405/460 nm (blue); series mostly up to 91.3 µM
How it was run: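 Test compounds were pinned into cell-free culture medium (DMEM with 10% FBS) and fluorescence was read directly at Ex/Em 405/460 nm. Signals were expressed as fluorescence equivalents of triamterene, with DMSO vehicle as control.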

SMILES	outcome	fluorescence, % of fluorescent control
CCN(CCO)CCO	inactive	
C=CCc1cc(OC)c2c(c1)OCO2	inactive	
C=CC1(C)OC(=O)N(c2cc(Cl)cc(Cl)c2)C1=O (configuration not stated)	inactive	
CNC(=O)NC(O)C(Cl)(Cl)Cl (configuration not stated)	inactive	
CC(C)(O)C(Cl)(Cl)Cl	inactive	
CCCC(C)(COC(N)=O)COC(N)=O	inactive	
Cc1cc(OC(=O)N(C)C)nn1C(=O)N(C)C	inactive	
CS(=O)(=O)Cl	inactive	
NCC1(CC(=O)O)CCCCC1		0.0173% [at 18.6 µM] (inactive)
COc1ccccc1OC	inactive	
[P]#[In]	inactive	
O=C(Cl)/C=C/C(=O)Cl	inactive	
CCOC(=O)NC(C)(C)Cc1ccc(Cl)cc1	inactive	
O=c1[nH]oc2c1CCNC2	inactive	
O=C(Cl)C(Cl)(Cl)Cl	inactive	
N#CN=C1SCCN1Cc1ccc(Cl)nc1	inactive	
CN(CCO)CCO	inactive	
COC(=O)c1ccccc1CS(=O)(=O)NC(=O)Nc1nc(OC)cc(OC)n1	inactive	
CCOC1Oc2ccc(OS(C)(=O)=O)cc2C1(C)C (configuration not stated)	inactive	
Cc1ccc(-c2nc3ccc(C)cn3c2CC(=O)N(C)C)cc1	inactive	
Oc1ccc(Cc2ccc(O)cc2)cc1	inactive	
C=C1CC[C@@]2(O)[C@H]3Cc4ccc(O)c5c4[C@@]2(CCN3CC2CC2)[C@H]1O5	inactive	
CCC(C(N)=O)N1CCCC1=O (configuration not stated)	inactive	
